Data on 40 compounds can be found in PubChem BioAssay (NCI).

This is part of a sample that, as a whole, favours compounds with a hit. Of some 83,000 tested, about 20% had one in any assay.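 Step 1: grow cells in 96-well plates. Step 2: add test compound at a single concentration. Step 3: incubate 48 h. Step 4: record percent growth.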 Activity calls are given as the source filed them. Rule for the calls: active = growth percent below 10; inactive = the rest.

This test relates to MDA-MB-468 breast. Nature of the test: NCI-60 one-dose screen, 48 h (100 = growth as untreated, 0 = no growth, -100 = all killed). Particulars: 10 µM unless noted.
For `COc1cc(/C=C/C(=O)c2ccc(NC(=O)CSc3nnc(-c4cc(-c5ccccc5)nc5ccccc45)n3-c3ccccc3)cc2)cc(OC)c1OC`, the growth was 81.5% (inactive).

Take `CC(C)OCc1cc(CN2CCN(c3cccc(Cl)c3)CC2)c(O)c2ncccc12`: the growth was -15.4% (active).

In the case of `CN(C)CCC(=O)c1ccc(O)cc1`, the growth is 107% (inactive).

As to `O=C(Nc1ccccc1)OCC1OCOC(COC(=O)Nc2ccccc2)C1OC(=O)Nc1ccccc1` (stereo not given), the growth was -1.51% (active).

Regarding `Clc1ccc(C(/C=C/c2sc(Cl)nc2Cl)=N/Nc2cc(Cl)cc(Cl)c2)cc1`, the growth was 107% (inactive).

Regarding `CC(C)Sc1nc(NNC(N)=S)c(C#N)c(-c2ccc(F)cc2)n1`, the growth was 98.4% (inactive).

On to `O=C(Cn1nnc2ccccc21)N/N=C/c1ccccc1F`, for which the growth is 90.8% (inactive).

As for `C[n+]1c(/C=C/c2c(O)ccc3ccccc23)ccc2ccccc21`, the growth was -16.1% (active).

Take `CCCCN1CCN(c2ccc3nc(-c4ccc5nc(-c6ccc(OCC)cc6)[nH]c5c4)[nH]c3c2)CC1`: the growth was 67.3% (inactive).

In the case of `CN1CCN(Cc2ccc(C(=O)Nc3cncc(C#Cc4cnc5cccnn45)c3)cc2C(F)(F)F)CC1`, the growth was 61.1% (inactive).

As for `Cc1c(C)c(C)c([N+](=O)[O-])c([N+](=O)[O-])c1C`, the growth was 82.1% (inactive).

Take `CS(=O)c1cccc(-c2ccc3nc(N)n(-c4ccc(C(F)(F)F)cc4)c(=O)c3c2)c1` (stereo not given): the growth was 84.4% (inactive).

Turning to `O=C(Nc1ccccc1O)c1ccc(Oc2cccc(C(=O)Nc3ccccc3O)c2)cc1`, the growth was -27.2% (active).

Regarding `NNC(=O)C1CC2c3ccccc3C1c1ccccc12` (stereo not given), the growth is 112% (inactive).

Turning to `COc1ccc(C2CC(c3ccc(N(C)C)cc3)=NN2c2ccc(S(N)(=O)=O)cc2)cc1` (stereo not given), the growth was 57.6% (inactive).

As to `CC(C)C(/C=C/c1[nH]ncc1-c1cc(Cl)ccc1O)N1CCOCC1` (stereo not given), the growth was 84.9% (inactive).

Regarding `COc1cc(NS(=O)(=O)C(C)C)cc(-c2cc(-c3ccc(N4CCNCC4)cc3)cnc2N)c1`, the growth was 92.2% (inactive).

Turning to `COc1ccc(/C=c2\sc3n(c2=O)NC2C(N=3)N(C)C(=O)N2C)cc1` (stereo not given), the growth is 99% (inactive).

`CCCCc1ccc(NC(=O)C(F)(F)F)cc1`: the growth was 109% (inactive).

`Cc1occc1-c1n[nH]c(=S)n1N1C(=O)CSC1=S`: the growth was 103% (inactive).

As for `O=C1c2ccc3c4ccc5c6c(ccc(c7ccc(c2c37)C(=O)N1CCC[P+](c1ccccc1)(c1ccccc1)c1ccccc1)c64)C(=O)N(CCC[P+](c1ccccc1)(c1ccccc1)c1ccccc1)C5=O`, the growth is -2.38% (active).

For `c1cc(NCCc2ccncc2)nc(-n2cnc3ccccc32)c1`, the growth is 95% (inactive).

Regarding `CCCCCCCCCCN1CC2CCCCC2C1` (stereo not given), the growth was 54.7% (inactive).

Consider `CC1=C[C@H]2c3c(c(O)c(O)c4oc5c(C)cccc5c(=O)c34)[C@H](c3cc(O)c(O)c4oc5c(C)cccc5c(=O)c34)[C@H]2C(C)(C)C1`, for which the growth was 21.6% (inactive).

For `COc1ccc(OC)c(NC2=C(SCCc3ccccc3)C(=O)c3ccccc3C2=O)c1`, the growth is 65.7% (inactive).

For `c1ccc(C2CCCCC2)c(OCCCCCN2CCNCC2)c1`, the growth is -36.2% (active).

Turning to `CCCCn1c(=O)[nH]c(N)c(C(c2ccc(F)cc2)c2c(N)[nH]c(=O)n(CCCC)c2=O)c1=O`, the growth is 51.2% (inactive).

In the case of `COc1ccc2c(c1)C(=O)/C(=C/c1ccc([N+](=O)[O-])s1)O2`, the growth was -22.9% (active).

On to `CC(CO)(CO)C(=O)O`, for which the growth was 99.9% (inactive).

On to `Oc1ccccc1N=Cc1c(O)ccc2ccccc12`, for which the growth was 83.2% (inactive).

As to `Cc1ccccc1N=C(N)Nc1ccccc1C` (tested in a mixture with another compound), the growth is 87.1% (inactive).

Regarding `CC(=O)N1N=C(c2ccc3c(c2)OCO3)CC1c1c(C)nn(-c2ccccc2)c1N(C)Cc1ccccc1` (stereo not given), the growth is 61.5% (inactive).

On to `CC(=O)C1C(=O)C(=O)N(c2ccc(Cl)c(Cl)c2)C1=O` (stereo not given), for which the growth was 115% (inactive).

`COc1ccc(-c2cncn2-c2ccc(-c3nc4cc(OC)c(OC)c(OC)c4s3)cc2)cc1N`: the growth was 78.4% (inactive).

As for `COC(=O)C1=C(C(=O)ONCCN(C)C)C2C=CC1(C(Cc1ccccc1)Nc1ccc(F)cc1)O2` (stereo not given), the growth is 75.3% (inactive).

As to `COc1cccc(-c2nn(-c3ccccc3)cc2-c2ccnc(N3CCN(C(=O)Nc4ccc(F)cc4)CC3)c2)c1`, the growth is 51.6% (inactive).

In the case of `Nc1ncnc2c1c(-c1ccc(Oc3ccccc3)cc1)nn2C[C@H]1SSC[C@H]1O`, the growth was -5.04% (active).

`O=C(Nc1cccc(Cl)c1)Nc1nccs1`: the growth is -0.235% (active).

With `CC(=O)Oc1ccccc1C(=O)Nc1ccc(C(=O)/C=C/c2cccs2)cc1`, the growth is 109% (inactive).

In the case of `Cc1ccc(C)c2c(C)c(C(=O)Nc3cccc(-n4cccn4)c3)oc12`, the growth was 27.8% [50 µM] (inactive).
